Test results reported in publication PMC11006913.
Changes are numbered by the printed parent chain.

Tests used:
Test in all cases: PBM; 200 nM protein, PBS
Settings in all cases: dsDNA, one strand shown
HOXB9 [1] = molecular target: HOXB9 (Homo sapiens, UniProt P17482 171-250, T197M)
HOXC9 [2] = molecular target: HOXC9 (Homo sapiens, UniProt P31274 178-260, K195R)
VENTX = molecular target: T1, VENTX (Homo sapiens, UniProt O95231 78-163)
T1 sequence: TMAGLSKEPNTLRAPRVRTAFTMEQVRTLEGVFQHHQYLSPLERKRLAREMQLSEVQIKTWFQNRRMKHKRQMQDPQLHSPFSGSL

HOXA7 [3] = molecular target: HOXA7 (Homo sapiens, UniProt P31268 116-202)
HOXC10 [4] = molecular target: HOXC10 (Homo sapiens, UniProt Q9NYD6 254-340)
PAX4 [5] = molecular target: T2, PAX4 (Homo sapiens, UniProt O43316 9-242, R200K)
T2 sequence: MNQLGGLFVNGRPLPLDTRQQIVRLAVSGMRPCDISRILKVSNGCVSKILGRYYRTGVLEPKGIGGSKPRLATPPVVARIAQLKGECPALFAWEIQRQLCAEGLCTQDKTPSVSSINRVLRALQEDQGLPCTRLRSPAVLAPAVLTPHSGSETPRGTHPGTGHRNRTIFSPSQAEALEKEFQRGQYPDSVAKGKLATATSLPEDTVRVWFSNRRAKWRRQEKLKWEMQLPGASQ

PAX4 [6] = molecular target: T3, PAX4 (Homo sapiens, UniProt O43316 9-242)
T3 sequence: T2 sequence with K192R

HOXB9 [7] = molecular target: HOXB9 (Homo sapiens, UniProt P17482 171-250)
HOXC9 [8] = molecular target: HOXC9 (Homo sapiens, UniProt P31274 178-260)
HOXC9 [9] = molecular target: HOXC9 (Homo sapiens, UniProt P31274 178-260, R193K)
PAX4 [10] = molecular target: T4, PAX4 (Homo sapiens, UniProt O43316 9-242, F177V)
T4 sequence: T2 sequence with F169V, K192R

HOXC10 [11] = molecular target: HOXC10 (Homo sapiens, UniProt Q9NYD6 254-340, K271E)
PAX4 [12] = molecular target: T5, PAX4 (Homo sapiens, UniProt O43316 9-242, F177Y)
T5 sequence: T2 sequence with F169Y, K192R

VAX1 = VAX1 (Homo sapiens, UniProt Q5SQQ9 86-172)
HOXB9 [13] = molecular target: HOXB9 (Homo sapiens, UniProt P17482 171-250, R186Q)
HOXC9 [14] = molecular target: HOXC9 (Homo sapiens, UniProt P31274 178-260, R222W)
PAX4 [15] = molecular target: T6, PAX4 (Homo sapiens, UniProt O43316 9-242, R227W)
T6 sequence: T2 sequence with K192R, R219W

HOXA2 [16] = molecular target: HOXA2 (Homo sapiens, UniProt O43364 129-215, Y150S)
HOXA7 [17] = molecular target: HOXA7 (Homo sapiens, UniProt P31268 116-202, W177C)
HOXA2 [18] = molecular target: HOXA2 (Homo sapiens, UniProt O43364 129-215)
HOXA2 (Homo sapiens, UniProt O43364 129-215), sequence (O43364 129-215): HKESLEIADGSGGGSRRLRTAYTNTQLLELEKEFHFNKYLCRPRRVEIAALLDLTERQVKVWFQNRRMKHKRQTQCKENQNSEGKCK

HOXC9 (Homo sapiens, UniProt P31274 178-260, R193K), sequence (P31274 178-260 R193K): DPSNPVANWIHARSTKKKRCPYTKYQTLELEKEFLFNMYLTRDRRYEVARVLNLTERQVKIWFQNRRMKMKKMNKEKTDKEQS
HOXB9 (Homo sapiens, UniProt P17482 171-250, T197M), sequence (P17482 171-250 T197M): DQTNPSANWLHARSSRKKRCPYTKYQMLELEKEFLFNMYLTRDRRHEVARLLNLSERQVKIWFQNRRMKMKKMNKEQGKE
HOXA7 (Homo sapiens, UniProt P31268 116-202), sequence (P31268 116-202): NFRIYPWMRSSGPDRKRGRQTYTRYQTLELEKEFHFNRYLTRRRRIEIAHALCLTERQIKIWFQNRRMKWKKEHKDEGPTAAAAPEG
HOXA7 (Homo sapiens, UniProt P31268 116-202, W177C), sequence (P31268 116-202 W177C): as the sequence (P31268 116-202) above, with W62C counted along it
HOXB9 (Homo sapiens, UniProt P17482 171-250), sequence (P17482 171-250): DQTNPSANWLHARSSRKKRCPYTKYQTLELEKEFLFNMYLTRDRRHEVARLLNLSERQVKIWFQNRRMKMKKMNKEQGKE
HOXB9 (Homo sapiens, UniProt P17482 171-250, R186Q), sequence (P17482 171-250 R186Q): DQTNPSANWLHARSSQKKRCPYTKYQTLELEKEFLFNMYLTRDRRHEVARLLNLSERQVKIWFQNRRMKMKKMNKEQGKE
HOXC10 (Homo sapiens, UniProt Q9NYD6 254-340), sequence (Q9NYD6 254-340): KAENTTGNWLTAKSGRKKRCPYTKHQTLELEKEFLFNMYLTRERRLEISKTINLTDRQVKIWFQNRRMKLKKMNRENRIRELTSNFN
HOXC9 (Homo sapiens, UniProt P31274 178-260, K195R), sequence (P31274 178-260 K195R): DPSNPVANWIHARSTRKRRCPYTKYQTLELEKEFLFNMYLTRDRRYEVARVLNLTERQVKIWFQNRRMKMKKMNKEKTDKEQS
HOXA2 (Homo sapiens, UniProt O43364 129-215, Y150S), sequence (O43364 129-215 Y150S): as the sequence (O43364 129-215) above, with Y22S counted along it
HOXC9 (Homo sapiens, UniProt P31274 178-260, R222W), sequence (P31274 178-260 R222W): as the sequence (P31274 178-260 R193K) above, with K16R, R45W counted along it
HOXC9 (Homo sapiens, UniProt P31274 178-260), sequence (P31274 178-260): as the sequence (P31274 178-260 R193K) above, with K16R counted along it
HOXC10 (Homo sapiens, UniProt Q9NYD6 254-340, K271E), sequence (Q9NYD6 254-340 K271E): as the sequence (Q9NYD6 254-340) above, with K18E counted along it
VAX1, sequence (Q5SQQ9 86-172): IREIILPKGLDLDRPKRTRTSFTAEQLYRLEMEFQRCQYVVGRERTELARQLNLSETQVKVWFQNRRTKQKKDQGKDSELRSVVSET

Sequence	binding signal (HOXB9 [1])	binding signal (HOXC9 [2])	binding signal (VENTX)	binding signal (HOXA7 [3])	binding signal (HOXC10 [4])	binding signal (PAX4 [5])	binding signal (PAX4 [6])	binding signal (HOXB9 [7])	binding signal (HOXC9 [8])	binding signal (HOXC9 [9])	binding signal (PAX4 [10])	binding signal (HOXC10 [11])	binding signal (PAX4 [12])	binding signal (VAX1)	binding signal (HOXB9 [13])	binding signal (HOXC9 [14])	binding signal (PAX4 [15])	binding signal (HOXA2 [16])	binding signal (HOXA7 [17])	binding signal (HOXA2 [18])
ATAATTAC	10.5 upbm affinity estimate (log intensity, higher = more binding, comparable within an allelic series)	13 upbm affinity estimate (log intensity, higher = more binding, comparable within an allelic series)	12.5 upbm affinity estimate (log intensity, higher = more binding, comparable within an allelic series)	12.2 upbm affinity estimate (log intensity, higher = more binding, comparable within an allelic series)	12.4 upbm affinity estimate (log intensity, higher = more binding, comparable within an allelic series)	11.8 upbm affinity estimate (log intensity, higher = more binding, comparable within an allelic series)	12.3 upbm affinity estimate (log intensity, higher = more binding, comparable within an allelic series)	12.1 upbm affinity estimate (log intensity, higher = more binding, comparable within an allelic series)	13 upbm affinity estimate (log intensity, higher = more binding, comparable within an allelic series)	12.9 upbm affinity estimate (log intensity, higher = more binding, comparable within an allelic series)	10.8 upbm affinity estimate (log intensity, higher = more binding, comparable within an allelic series)	12.4 upbm affinity estimate (log intensity, higher = more binding, comparable within an allelic series)	11.2 upbm affinity estimate (log intensity, higher = more binding, comparable within an allelic series)	13.4 upbm affinity estimate (log intensity, higher = more binding, comparable within an allelic series)	11.9 upbm affinity estimate (log intensity, higher = more binding, comparable within an allelic series)	11.1 upbm affinity estimate (log intensity, higher = more binding, comparable within an allelic series)	11.2 upbm affinity estimate (log intensity, higher = more binding, comparable within an allelic series)	11.1 upbm affinity estimate (log intensity, higher = more binding, comparable within an allelic series)	9.02 upbm affinity estimate (log intensity, higher = more binding, comparable within an allelic series)	13.1 upbm affinity estimate (log intensity, higher = more binding, comparable within an allelic series)
ATAATTAA	10.3 upbm affinity estimate (log intensity, higher = more binding, comparable within an allelic series)	12.9 upbm affinity estimate (log intensity, higher = more binding, comparable within an allelic series)	12.5 upbm affinity estimate (log intensity, higher = more binding, comparable within an allelic series)	12.1 upbm affinity estimate (log intensity, higher = more binding, comparable within an allelic series)	12.5 upbm affinity estimate (log intensity, higher = more binding, comparable within an allelic series)	11.9 upbm affinity estimate (log intensity, higher = more binding, comparable within an allelic series)	12.4 upbm affinity estimate (log intensity, higher = more binding, comparable within an allelic series)	12.1 upbm affinity estimate (log intensity, higher = more binding, comparable within an allelic series)	12.9 upbm affinity estimate (log intensity, higher = more binding, comparable within an allelic series)	12.8 upbm affinity estimate (log intensity, higher = more binding, comparable within an allelic series)	10.8 upbm affinity estimate (log intensity, higher = more binding, comparable within an allelic series)	12.3 upbm affinity estimate (log intensity, higher = more binding, comparable within an allelic series)	11.2 upbm affinity estimate (log intensity, higher = more binding, comparable within an allelic series)	13.5 upbm affinity estimate (log intensity, higher = more binding, comparable within an allelic series)	11.9 upbm affinity estimate (log intensity, higher = more binding, comparable within an allelic series)	11.2 upbm affinity estimate (log intensity, higher = more binding, comparable within an allelic series)	11.2 upbm affinity estimate (log intensity, higher = more binding, comparable within an allelic series)	11 upbm affinity estimate (log intensity, higher = more binding, comparable within an allelic series)	8.99 upbm affinity estimate (log intensity, higher = more binding, comparable within an allelic series)	13 upbm affinity estimate (log intensity, higher = more binding, comparable within an allelic series)
AATTAATA	10.3 upbm affinity estimate (log intensity, higher = more binding, comparable within an allelic series)	12.8 upbm affinity estimate (log intensity, higher = more binding, comparable within an allelic series)	12.3 upbm affinity estimate (log intensity, higher = more binding, comparable within an allelic series)	11.7 upbm affinity estimate (log intensity, higher = more binding, comparable within an allelic series)	12.2 upbm affinity estimate (log intensity, higher = more binding, comparable within an allelic series)	12 upbm affinity estimate (log intensity, higher = more binding, comparable within an allelic series)	12.5 upbm affinity estimate (log intensity, higher = more binding, comparable within an allelic series)	12 upbm affinity estimate (log intensity, higher = more binding, comparable within an allelic series)	12.7 upbm affinity estimate (log intensity, higher = more binding, comparable within an allelic series)	12.7 upbm affinity estimate (log intensity, higher = more binding, comparable within an allelic series)	10.8 upbm affinity estimate (log intensity, higher = more binding, comparable within an allelic series)	12 upbm affinity estimate (log intensity, higher = more binding, comparable within an allelic series)	11.2 upbm affinity estimate (log intensity, higher = more binding, comparable within an allelic series)	12.9 upbm affinity estimate (log intensity, higher = more binding, comparable within an allelic series)	11.8 upbm affinity estimate (log intensity, higher = more binding, comparable within an allelic series)	11.3 upbm affinity estimate (log intensity, higher = more binding, comparable within an allelic series)	11.2 upbm affinity estimate (log intensity, higher = more binding, comparable within an allelic series)	11.1 upbm affinity estimate (log intensity, higher = more binding, comparable within an allelic series)	8.99 upbm affinity estimate (log intensity, higher = more binding, comparable within an allelic series)	12.1 upbm affinity estimate (log intensity, higher = more binding, comparable within an allelic series)
GCAATTAA	10.5 upbm affinity estimate (log intensity, higher = more binding, comparable within an allelic series)	13.1 upbm affinity estimate (log intensity, higher = more binding, comparable within an allelic series)	12.8 upbm affinity estimate (log intensity, higher = more binding, comparable within an allelic series)	12.3 upbm affinity estimate (log intensity, higher = more binding, comparable within an allelic series)	12.4 upbm affinity estimate (log intensity, higher = more binding, comparable within an allelic series)			12.6 upbm affinity estimate (log intensity, higher = more binding, comparable within an allelic series)	13.1 upbm affinity estimate (log intensity, higher = more binding, comparable within an allelic series)	13 upbm affinity estimate (log intensity, higher = more binding, comparable within an allelic series)		12.6 upbm affinity estimate (log intensity, higher = more binding, comparable within an allelic series)		13.2 upbm affinity estimate (log intensity, higher = more binding, comparable within an allelic series)	12.4 upbm affinity estimate (log intensity, higher = more binding, comparable within an allelic series)	11.1 upbm affinity estimate (log intensity, higher = more binding, comparable within an allelic series)		10.8 upbm affinity estimate (log intensity, higher = more binding, comparable within an allelic series)	8.72 upbm affinity estimate (log intensity, higher = more binding, comparable within an allelic series)	12.6 upbm affinity estimate (log intensity, higher = more binding, comparable within an allelic series)
GTTAATTA	10.3 upbm affinity estimate (log intensity, higher = more binding, comparable within an allelic series)	12.9 upbm affinity estimate (log intensity, higher = more binding, comparable within an allelic series)	13 upbm affinity estimate (log intensity, higher = more binding, comparable within an allelic series)	12.2 upbm affinity estimate (log intensity, higher = more binding, comparable within an allelic series)	12.3 upbm affinity estimate (log intensity, higher = more binding, comparable within an allelic series)	12.1 upbm affinity estimate (log intensity, higher = more binding, comparable within an allelic series)	12.7 upbm affinity estimate (log intensity, higher = more binding, comparable within an allelic series)	12 upbm affinity estimate (log intensity, higher = more binding, comparable within an allelic series)	12.8 upbm affinity estimate (log intensity, higher = more binding, comparable within an allelic series)	12.8 upbm affinity estimate (log intensity, higher = more binding, comparable within an allelic series)	10.9 upbm affinity estimate (log intensity, higher = more binding, comparable within an allelic series)	12.3 upbm affinity estimate (log intensity, higher = more binding, comparable within an allelic series)	11.4 upbm affinity estimate (log intensity, higher = more binding, comparable within an allelic series)	13.8 upbm affinity estimate (log intensity, higher = more binding, comparable within an allelic series)	11.8 upbm affinity estimate (log intensity, higher = more binding, comparable within an allelic series)	11.1 upbm affinity estimate (log intensity, higher = more binding, comparable within an allelic series)	11.3 upbm affinity estimate (log intensity, higher = more binding, comparable within an allelic series)	10.9 upbm affinity estimate (log intensity, higher = more binding, comparable within an allelic series)	8.93 upbm affinity estimate (log intensity, higher = more binding, comparable within an allelic series)	13.2 upbm affinity estimate (log intensity, higher = more binding, comparable within an allelic series)
ATTAATGA	10.4 upbm affinity estimate (log intensity, higher = more binding, comparable within an allelic series)	13 upbm affinity estimate (log intensity, higher = more binding, comparable within an allelic series)	12.8 upbm affinity estimate (log intensity, higher = more binding, comparable within an allelic series)	12 upbm affinity estimate (log intensity, higher = more binding, comparable within an allelic series)	12.5 upbm affinity estimate (log intensity, higher = more binding, comparable within an allelic series)	11.8 upbm affinity estimate (log intensity, higher = more binding, comparable within an allelic series)	12.3 upbm affinity estimate (log intensity, higher = more binding, comparable within an allelic series)	12.2 upbm affinity estimate (log intensity, higher = more binding, comparable within an allelic series)	13 upbm affinity estimate (log intensity, higher = more binding, comparable within an allelic series)	12.9 upbm affinity estimate (log intensity, higher = more binding, comparable within an allelic series)	10.6 upbm affinity estimate (log intensity, higher = more binding, comparable within an allelic series)	12.3 upbm affinity estimate (log intensity, higher = more binding, comparable within an allelic series)	11.1 upbm affinity estimate (log intensity, higher = more binding, comparable within an allelic series)	13.4 upbm affinity estimate (log intensity, higher = more binding, comparable within an allelic series)	11.9 upbm affinity estimate (log intensity, higher = more binding, comparable within an allelic series)	11.2 upbm affinity estimate (log intensity, higher = more binding, comparable within an allelic series)	11 upbm affinity estimate (log intensity, higher = more binding, comparable within an allelic series)	11 upbm affinity estimate (log intensity, higher = more binding, comparable within an allelic series)	8.94 upbm affinity estimate (log intensity, higher = more binding, comparable within an allelic series)	12.9 upbm affinity estimate (log intensity, higher = more binding, comparable within an allelic series)
